Results with a measured potency or affinity are listed apart. Activity calls are given as the source filed them. Unless noted, no rule for the calls is given here.
target: Calcium-dependent protein kinase 1 (Plasmodium falciparum (isolate 3D7)) (UniProt P62344); experiment: PfCDPK1 kinase inhibitors, biochemical, TCAMS library (AID 1159585; cut-off not given, nearly all actives have IC50 up to about 0.98 µM;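 also: inhibitors leave more ATP so luminescence rises with inhibition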); conditions: recombinant PfCDPK1, Kinase-Glo ATP depletion luminescence
Sequence (P62344 whole entry, looked up): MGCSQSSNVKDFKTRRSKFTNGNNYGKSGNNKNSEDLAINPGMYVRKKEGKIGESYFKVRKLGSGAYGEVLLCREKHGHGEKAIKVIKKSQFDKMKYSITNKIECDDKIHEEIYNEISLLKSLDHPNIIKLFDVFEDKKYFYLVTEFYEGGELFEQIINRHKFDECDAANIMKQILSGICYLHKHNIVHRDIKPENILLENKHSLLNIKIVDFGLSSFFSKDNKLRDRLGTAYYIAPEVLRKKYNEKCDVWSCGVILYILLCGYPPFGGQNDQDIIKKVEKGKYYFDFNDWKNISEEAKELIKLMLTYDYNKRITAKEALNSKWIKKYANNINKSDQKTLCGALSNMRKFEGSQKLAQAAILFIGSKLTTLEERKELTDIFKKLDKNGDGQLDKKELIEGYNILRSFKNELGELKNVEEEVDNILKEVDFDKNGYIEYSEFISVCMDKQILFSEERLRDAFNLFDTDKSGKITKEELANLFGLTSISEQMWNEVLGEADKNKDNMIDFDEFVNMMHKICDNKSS

outcome, inactive:
Clc1ccc(Nc2nc(Nc3ccc(Cl)c(Cl)c3)nc(Sc3nc4ccccc4[nH]3)n2)cc1Cl, CCc1c(C)c2ccc3c(c2oc1=O)CN(CCc1ccc(F)cc1)CO3, c1cc(CN2CCc3ccccc3CC2)cc(-c2c[nH]c3nc(NC4CCCC4)ncc23)c1, C[C@H](N[C@H]1CCCc2c1[nH]c1ccc(Br)cc21)c1ccccc1, CCCCc1cc(NCc2ccncc2)nc(Nc2ccccc2)n1, CCC1CN(S(=O)(=O)c2ccc3c(c2)NC(=O)CC(=O)N3)c2cc(Cl)ccc2O1 (stereo not drawn), Cc1cccc(Nc2nccc(NCC(O)c3ccc(C(F)(F)F)cc3)n2)c1 (stereo not drawn), CCCCCc1cnc2nc(N)nc(N)c2c1, CCCCCCCN1CC[C@@H](CCCc2ccnc3ccc(OCCC4CCNCC4)cc23)[C@@H](CC)C1, CCOCCCn1c(=N)c(C(=O)NC(C)c2ccccc2)cc2c(=O)n3cccc(C)c3nc21 (stereo not drawn), O=S(=O)(NCCN1CCCC1)c1ccc(-c2ccc(CNCc3ccc(F)cc3)cc2)cc1, CCN(CC)c1ccc(-c2nc3ncc(Cl)cc3[nH]2)cc1, CC(C)(C)c1ccc(CN2CCC(CNC(=O)c3cc(-c4ccccc4F)cs3)C2)cc1 (stereo not drawn), COc1ccc2nccc([C@@H](O)CN3CCC(NC(=O)C(c4ccsc4)N4CCN(c5ccccc5OC)CC4)CC3)c2c1 (stereo partly drawn), CC(CN(C)C)C(=O)Nc1cccc(-c2ccc(-c3nc4ccccc4[nH]3)cc2)c1 (stereo not drawn), CC(C)(C)CNc1noc(-c2sccc2Br)n1, Cc1ccc2c(Cl)c(C(=O)N3CC(C)OC(C)C3)sc2c1 (stereo not drawn), O=C(O[C@@H]1CN[C@H](C#Cc2cc3ncnc(Nc4ccc5c(cnn5Cc5cccc(F)c5)c4)c3s2)C1)N1CCCC1, COc1ccc2c(c1)Sc1ccccc1C(N1CCN(CCO)CC1)C2 (stereo not drawn), CC(=O)N[C@@H]1c2cc(C(C)=O)ccc2OC(C)(C)[C@@H]1O, O=C(/C=C/c1ccc(Cl)cc1Cl)N1CCC(CCN2CCC(c3c[nH]c4ccccc34)CC2)CC1, COC(=O)c1cccc(CNCc2cccc(-c3ccc(-c4nc5c(C)cccc5[nH]4)s3)c2)c1, CS(=O)(=O)n1c(CN2CCN(c3ncc(C(F)(F)F)cc3Cl)CC2)nc2ccccc21, Cc1ccc(Nc2nc3cc(N(C)c4ccnc(Nc5cccc(CS(C)(=O)=O)c5)n4)ccc3o2)cc1, O=C(Nc1ccc2c(c1)CCN(C1CCC1)CC2)c1cn(-c2ccccc2)nc1-c1ccccc1, COc1ccc(C2c3cc(OC)c(OC)cc3C(=NO)C2C)cc1OC (stereo not drawn), CN(C)CCC1CCN(CCS(=O)(=O)c2cccc(Nc3ncc(-c4cccc(F)c4)cn3)c2)CC1, COc1ccc2ncc(F)c(CCN3CCC(NCc4cc5c(cn4)OCCS5)CC3)c2c1, CC(C)c1ccc(OCC(O)CN(CCN2CCOCC2)C(=O)Nc2ccc(Br)cc2)cc1 (stereo not drawn), COc1ccccc1N1CCN(C(C(=O)NCc2ccc3c(c2)OCO3)c2ccc3c(c2)OCCCO3)CC1 (stereo not drawn), COc1ccc2nccc([C@@H](O)CN3CCC(NC(=O)C(c4cc5ccccc5s4)N4CCN(c5ccccc5OC)CC4)CC3)c2c1 (stereo partly drawn), O=C(NCCCCCN1CCC(c2ccc(O)cc2)CC1)c1ccc(-c2ccccc2)cc1, CCc1cccc2sc(N3CCN(C(=O)c4ccc([N+](=O)[O-])o4)CC3)nc12, Cc1nc2nc(N)nc(N)c2c(C)c1Cc1ccccc1, CC(C(=O)OCCOCn1cnc2c(=O)[nH]c(N)nc21)N(C)C(=O)OC(C)(C)C (stereo not drawn), CCc1c(CCNCCCCCCNC(C)(C)Cc2ccc3c(c2CC)OCO3)ccc(OC)c1OC, COc1ccc(OCCCN2CCCCC2)cc1S(=O)(=O)c1ccc(OCc2ccc(C(F)(F)F)cc2)cc1, CC1(C)N=C(N)N=C(N)N1c1cccc(I)c1, CCCCN1CCN(CCCNc2c3ccccc3nc3ccccc23)CC1

target: Plasmodium falciparum protein kinase 6 (PK6, PF3D7_1337100) (UniProt Q8IDW1); experiment: PfPK6 kinase inhibitors, biochemical, TCAMS library (AID 1159586); conditions: recombinant PfPK6, Kinase-Glo ATP depletion luminescence
Sequence (Q8IDW1 1-305): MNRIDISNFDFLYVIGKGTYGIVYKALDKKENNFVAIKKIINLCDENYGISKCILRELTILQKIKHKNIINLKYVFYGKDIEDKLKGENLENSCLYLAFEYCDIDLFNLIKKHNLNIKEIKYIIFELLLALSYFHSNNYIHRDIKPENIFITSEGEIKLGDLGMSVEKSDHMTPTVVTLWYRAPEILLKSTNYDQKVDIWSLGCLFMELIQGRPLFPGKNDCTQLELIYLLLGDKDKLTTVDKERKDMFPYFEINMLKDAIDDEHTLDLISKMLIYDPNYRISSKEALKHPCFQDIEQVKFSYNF

outcome, inactive:
Clc1ccc(Nc2nc(Nc3ccc(Cl)c(Cl)c3)nc(Sc3nc4ccccc4[nH]3)n2)cc1Cl, CCc1c(C)c2ccc3c(c2oc1=O)CN(CCc1ccc(F)cc1)CO3, c1cc(CN2CCc3ccccc3CC2)cc(-c2c[nH]c3nc(NC4CCCC4)ncc23)c1, C[C@H](N[C@H]1CCCc2c1[nH]c1ccc(Br)cc21)c1ccccc1, CCCCc1cc(NCc2ccncc2)nc(Nc2ccccc2)n1, CCC1CN(S(=O)(=O)c2ccc3c(c2)NC(=O)CC(=O)N3)c2cc(Cl)ccc2O1 (stereo not drawn), Cc1cccc(Nc2nccc(NCC(O)c3ccc(C(F)(F)F)cc3)n2)c1 (stereo not drawn), CCCCCc1cnc2nc(N)nc(N)c2c1, CCCCCCCN1CC[C@@H](CCCc2ccnc3ccc(OCCC4CCNCC4)cc23)[C@@H](CC)C1, CCOCCCn1c(=N)c(C(=O)NC(C)c2ccccc2)cc2c(=O)n3cccc(C)c3nc21 (stereo not drawn), O=S(=O)(NCCN1CCCC1)c1ccc(-c2ccc(CNCc3ccc(F)cc3)cc2)cc1, CCN(CC)c1ccc(-c2nc3ncc(Cl)cc3[nH]2)cc1, CC(C)(C)c1ccc(CN2CCC(CNC(=O)c3cc(-c4ccccc4F)cs3)C2)cc1 (stereo not drawn), COc1ccc2nccc([C@@H](O)CN3CCC(NC(=O)C(c4ccsc4)N4CCN(c5ccccc5OC)CC4)CC3)c2c1 (stereo partly drawn), CC(CN(C)C)C(=O)Nc1cccc(-c2ccc(-c3nc4ccccc4[nH]3)cc2)c1 (stereo not drawn), CC(C)(C)CNc1noc(-c2sccc2Br)n1, Cc1ccc2c(Cl)c(C(=O)N3CC(C)OC(C)C3)sc2c1 (stereo not drawn), O=C(O[C@@H]1CN[C@H](C#Cc2cc3ncnc(Nc4ccc5c(cnn5Cc5cccc(F)c5)c4)c3s2)C1)N1CCCC1, COc1ccc2c(c1)Sc1ccccc1C(N1CCN(CCO)CC1)C2 (stereo not drawn), CC(=O)N[C@@H]1c2cc(C(C)=O)ccc2OC(C)(C)[C@@H]1O, O=C(/C=C/c1ccc(Cl)cc1Cl)N1CCC(CCN2CCC(c3c[nH]c4ccccc34)CC2)CC1, COC(=O)c1cccc(CNCc2cccc(-c3ccc(-c4nc5c(C)cccc5[nH]4)s3)c2)c1, CS(=O)(=O)n1c(CN2CCN(c3ncc(C(F)(F)F)cc3Cl)CC2)nc2ccccc21, Cc1ccc(Nc2nc3cc(N(C)c4ccnc(Nc5cccc(CS(C)(=O)=O)c5)n4)ccc3o2)cc1, O=C(Nc1ccc2c(c1)CCN(C1CCC1)CC2)c1cn(-c2ccccc2)nc1-c1ccccc1, COc1ccc(C2c3cc(OC)c(OC)cc3C(=NO)C2C)cc1OC (stereo not drawn), CN(C)CCC1CCN(CCS(=O)(=O)c2cccc(Nc3ncc(-c4cccc(F)c4)cn3)c2)CC1, COc1ccc2ncc(F)c(CCN3CCC(NCc4cc5c(cn4)OCCS5)CC3)c2c1, CC(C)c1ccc(OCC(O)CN(CCN2CCOCC2)C(=O)Nc2ccc(Br)cc2)cc1 (stereo not drawn), COc1ccccc1N1CCN(C(C(=O)NCc2ccc3c(c2)OCO3)c2ccc3c(c2)OCCCO3)CC1 (stereo not drawn), COc1ccc2nccc([C@@H](O)CN3CCC(NC(=O)C(c4cc5ccccc5s4)N4CCN(c5ccccc5OC)CC4)CC3)c2c1 (stereo partly drawn), O=C(NCCCCCN1CCC(c2ccc(O)cc2)CC1)c1ccc(-c2ccccc2)cc1, CCc1cccc2sc(N3CCN(C(=O)c4ccc([N+](=O)[O-])o4)CC3)nc12, Cc1nc2nc(N)nc(N)c2c(C)c1Cc1ccccc1, CC(C(=O)OCCOCn1cnc2c(=O)[nH]c(N)nc21)N(C)C(=O)OC(C)(C)C (stereo not drawn), CCc1c(CCNCCCCCCNC(C)(C)Cc2ccc3c(c2CC)OCO3)ccc(OC)c1OC, COc1ccc(OCCCN2CCCCC2)cc1S(=O)(=O)c1ccc(OCc2ccc(C(F)(F)F)cc2)cc1, CC1(C)N=C(N)N=C(N)N1c1cccc(I)c1, CCCCN1CCN(CCCNc2c3ccccc3nc3ccccc23)CC1
